Data on seven molecules can be found in PubChem BioAssay (Tox21).

Values joined by “and” are separate entries in the source; they are usually repeats but may differ in a detail not shown here. Identical values can stand only once. Results filed as inconclusive are left out. More than one record can exist for a structure, and the calls need not agree. Active and inactive are the calls of the source. Calls come from the whole dose curve; as a rule, active = well fitted curve in the direction sought with a large enough effect in the repeat runs; inconclusive = weak or mixed curves; inactive = no such curve, though single readings can be large; an effect the other way counts as inactive or inconclusive.

Experiment [1] can be described thus: Caspase-3/7 induction in HepG2 cells by small molecules, qHTS assay (AID 1346978). Note: nearly all actives have a fitted effect of over 15% in size. Put shortly:
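Caspase-3/7 induction was measured by Caspase-Glo 3/7 luminescence (30 min, room temperature) after a 17 hr compound exposure of wild-type HepG2 cells seeded at 2,000 per well and pre-incubated 5 hr.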

Experiment [2] can be described thus: Caspase-3/7 induction in CHO-K1 cells by small molecules, qHTS cell viability counter screen (AID 1346979). Note: nearly all actives have a fitted effect of over 35% in size. Note: potency is the fitted concentration of half-maximal effect. A digest of the protocol: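 Wild-type CHO-K1 cells were seeded at 1,500 per well, rested 5hr at 37 C, then exposed to compounds in DMSO. After 16hr, CellTiter-Fluor reagent was added and fluorescence read 1hr later as the viability measure.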
On the technique in general: Quantitative high-throughput screening tests each substance at several concentrations.

Experiment [3] in a line: Caspase-3/7 induction in CHO-K1 cells by small molecules, qHTS assay (AID 1346980). Note: nearly all actives have a fitted effect of over 15% in size. Put shortly: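 Luminescent Caspase-Glo 3/7 read (30min, room temperature) quantified apoptosis induction. Cells were wild-type CHO-K1, treated with compound for 17hr at 37 C and 5% CO2.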
Experiment [4] is described as follows: Caspase-3/7 induction in HepG2 cells by small molecules, qHTS cell viability counter screen (AID 1346981). For activity change, negative = cytotoxicity: series mostly up to about 92 µM. Note: nearly all actives have a fitted effect of over 30% in size. Note: potency is the fitted concentration of half-maximal effect. A digest of the protocol: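 Cell viability is measured as a cytotoxicity counter screen alongside the Caspase-Glo 3/7 readout in identical wells. Wild-type HepG2 cells are treated with test compounds for 16 hr at 37 C before CellTiter-Fluor addition and a 1-hr incubation.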

Experiment [5] concerns the target Nuclear receptor subfamily 1 group I member 2 (Homo sapiens) (UniProt O75469). Description: Human pregnane X receptor (PXR) small molecule agonists, qHTS assay (AID 1346982). Note: nearly all actives have a fitted effect of over 35% in size. Note: potency is the fitted concentration of half-maximal effect. Put shortly:
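Cells: HepG2 stably carrying PXR-Luc. Medium held 5% charcoal-stripped FBS. Compounds in DMSO added after 5 hr plating, incubated 24 hr, then luminescence quantified with ONE-Glo.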

In experiment [6] the target is Nuclear receptor subfamily 1 group I member 2 (Rattus norvegicus) (UniProt Q9R1A7). Description: Rat pregnane X receptor (rPXR) activation by small molecules, qHTS assay (AID 1346983). Note: nearly all actives have a fitted effect of over 20% in size. Particulars: rPXR luciferase reporter cells, One-Glo luminescence, 24 h; stronger effect = higher value. Put shortly: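 Luminescent readout (One-Glo luciferase, 30 min room temperature) followed 24 hr compound treatment at 37 C of rPXR cells plated 2,000 per well and preincubated 5hr; qHTS format with compounds delivered in DMSO.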

Experiment [7] addresses Nuclear receptor subfamily 1 group I member 2 (Homo sapiens) (UniProt O75469). Description: CYP3A4 induction through human pregnane X receptor (PXR) by small molecules, qHTS assay (AID 1346984). Note: nearly all actives have a fitted effect of over 40% in size. A digest of the protocol:
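Quantitative HTS in DPX-2 cells, i.e. HepG2 transfected with PXR response element and CYP3A4-promoter luciferase. Compounds in DMSO incubated 24hr at 37C; then P450-Glo CYP3A4 substrate, 3uM final, 3hr; One-Glo luminescence.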

Experiment [8] has the same target. Description: Human pregnane X receptor (PXR) activation by small molecules, qHTS assay (AID 1346985). Note: nearly all actives have a fitted effect of over 40% in size. Note: potency is the fitted concentration of half-maximal effect. Put shortly: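 DPX-2 cells (HepG2 co-transfected with a PXR response element and a CYP3A4-promoter luciferase construct) were seeded at 2,000 per well, rested 5 hr at 37C, then exposed to DMSO-dissolved compounds for 24 hr. Activation was read as luciferase luminescence.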

Experiment [9] has as its target Cytochrome P450 2D6 (Homo sapiens) (UniProt P10635). Description: Cytochrome P450 Family 2 Subfamily D Member 6 (CYP2D6) small molecule antagonists: luciferase reporter qHTS assay (AID 1671196). For activity change, negative = inhibition: series mostly up to about 120 µM. Note: nearly all actives have a fitted effect of over 50% in size. Note: potency is the fitted concentration of half-maximal effect. A digest of the protocol: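 Enzyme and proluciferin substrate were first combined with test chemical for 10 min at room temperature. Adding NADPH regeneration solution started a 1 h reaction, stopped with luciferin detection reagent and read by luminescence 20 min later.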
For orientation: A reporter such as luciferase makes a cellular process visible.

The target of experiment [10] is Cytochrome P450 2C9 (Homo sapiens) (UniProt P11712). Description: Cytochrome P450 Family 2 Subfamily C Member 9 (CYP2C9) small molecule antagonists: luciferase reporter qHTS assay (AID 1671198). For activity change, negative = inhibition: series mostly up to about 120 µM. Note: nearly all actives have a fitted effect of over 50% in size. Note: potency is the fitted concentration of half-maximal effect. A digest of the protocol:
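Enzyme-substrate mix preincubated with compound 10 min at room temperature; reaction started with NADPH regeneration solution, 1 h 37C. Luminescent luciferin product read after 20 min detection reagent.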

Experiment [11] deals with Cytochrome P450 1A2 (Homo sapiens) (UniProt P05177). Description: Cytochrome P450 Family 1 Subfamily A Member 2 (CYP1A2) small molecule antagonists: luciferase reporter qHTS assay (AID 1671199). For activity change, negative = inhibition: series mostly up to about 120 µM. Note: nearly all actives have a fitted effect of over 50% in size. Note: potency is the fitted concentration of half-maximal effect. Put shortly: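 Compounds were incubated with CYP1A2 and a luminogenic proluciferin substrate for 10 min at room temperature before the reaction was started with NADPH regeneration solution. After 1 h, detection reagent was added and light output, proportional to CYP activity, was recorded.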

Experiment [12] addresses Voltage-gated inwardly rectifying potassium channel KCNH2 (Homo sapiens) (UniProt Q12809). Description: Human Ether-a-go-go-Related Gene (hERG) channel small molecule antagonists: fluorescence cell-based qHTS assay (AID 1671200).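 Note: hERG-expressing U2OS cells given a thallium stimulus after FluxOR II dye loading; series mostly up to about 77 µM; nearly all actives have a fitted effect of over 50% in size.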 A digest of the protocol:
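U2OS cells expressing the channel were plated at 1000 cells/well, incubated overnight at 37 C, then loaded with FluxOR II thallium-sensitive dye for 1 h at room temperature in the dark, with a further 10 min at room temperature before stimulation.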
In general terms: The hERG channel carries a current that helps repolarise heart muscle cells.

Experiment [13] deals with Cytochrome P450 3A4 (Homo sapiens) (UniProt P08684). Description: Cytochrome P450 Family 3 Subfamily A Member 4 (CYP3A4) small molecule antagonists: luciferase reporter qHTS assay (AID 1671201). For activity change, negative = inhibition: series mostly up to about 120 µM. Note: nearly all actives have a fitted effect of over 50% in size. Note: potency is the fitted concentration of half-maximal effect. Put shortly:
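P450-Glo CYP3A4 system with proluciferin substrate; compounds preincubated 10 min RT with enzyme-substrate mix, then NADPH regeneration added for 1 h RT. Detection reagent 20 min, luminescence read as relative luminescence units.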

Experiment [14] has as its target Cytochrome P450 2C19 (Homo sapiens) (UniProt P33261). Description: Cytochrome P450 Family 2 Subfamily C Member 19 (CYP2C19) small molecule antagonists: luciferase reporter qHTS assay (AID 1671197). For activity change, negative = inhibition: series mostly up to about 120 µM. Note: nearly all actives have a fitted effect of over 65% in size. Note: potency is the fitted concentration of half-maximal effect. A digest of the protocol:
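P450-Glo CYP2C19 screening system; proluciferin substrate; DMSO compound stocks; 10 min RT preincubation; NADPH regeneration, 1 h at 37C; luciferin detection reagent, 20 min RT; luminescence as RLU.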
% is set by controls: 0 for no effect and ±100 for the full control effect.

Cytochrome P450 1A2 (Homo sapiens), sequence (P05177 whole entry, looked up): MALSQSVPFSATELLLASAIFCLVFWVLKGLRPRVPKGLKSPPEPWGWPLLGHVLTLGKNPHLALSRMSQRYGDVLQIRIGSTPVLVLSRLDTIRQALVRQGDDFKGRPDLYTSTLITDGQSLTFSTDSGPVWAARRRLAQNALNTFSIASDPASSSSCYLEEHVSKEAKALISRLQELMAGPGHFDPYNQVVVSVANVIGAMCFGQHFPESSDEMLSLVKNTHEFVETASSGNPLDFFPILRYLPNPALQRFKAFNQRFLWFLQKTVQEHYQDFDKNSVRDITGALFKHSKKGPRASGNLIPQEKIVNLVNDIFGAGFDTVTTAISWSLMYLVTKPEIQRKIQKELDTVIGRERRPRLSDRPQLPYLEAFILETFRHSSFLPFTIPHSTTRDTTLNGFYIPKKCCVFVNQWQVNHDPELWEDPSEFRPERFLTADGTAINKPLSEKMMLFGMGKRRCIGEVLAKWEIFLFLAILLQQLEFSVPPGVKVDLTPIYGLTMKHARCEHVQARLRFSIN
Cytochrome P450 2C9 (Homo sapiens), sequence (P11712 whole entry, looked up): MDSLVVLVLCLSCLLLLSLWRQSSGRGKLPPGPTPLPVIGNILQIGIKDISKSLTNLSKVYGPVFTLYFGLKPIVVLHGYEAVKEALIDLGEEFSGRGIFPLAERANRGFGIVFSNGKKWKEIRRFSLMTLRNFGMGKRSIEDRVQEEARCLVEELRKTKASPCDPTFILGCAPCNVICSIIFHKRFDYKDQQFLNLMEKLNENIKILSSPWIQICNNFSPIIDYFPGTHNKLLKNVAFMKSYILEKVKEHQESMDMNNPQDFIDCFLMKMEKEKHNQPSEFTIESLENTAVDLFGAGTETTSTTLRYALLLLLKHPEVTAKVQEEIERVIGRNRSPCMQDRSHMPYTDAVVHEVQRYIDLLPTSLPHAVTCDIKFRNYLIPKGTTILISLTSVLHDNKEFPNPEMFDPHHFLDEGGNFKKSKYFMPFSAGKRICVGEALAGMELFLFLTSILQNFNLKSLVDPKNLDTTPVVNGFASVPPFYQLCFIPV
Cytochrome P450 2C19 (Homo sapiens), sequence (P33261 whole entry, looked up): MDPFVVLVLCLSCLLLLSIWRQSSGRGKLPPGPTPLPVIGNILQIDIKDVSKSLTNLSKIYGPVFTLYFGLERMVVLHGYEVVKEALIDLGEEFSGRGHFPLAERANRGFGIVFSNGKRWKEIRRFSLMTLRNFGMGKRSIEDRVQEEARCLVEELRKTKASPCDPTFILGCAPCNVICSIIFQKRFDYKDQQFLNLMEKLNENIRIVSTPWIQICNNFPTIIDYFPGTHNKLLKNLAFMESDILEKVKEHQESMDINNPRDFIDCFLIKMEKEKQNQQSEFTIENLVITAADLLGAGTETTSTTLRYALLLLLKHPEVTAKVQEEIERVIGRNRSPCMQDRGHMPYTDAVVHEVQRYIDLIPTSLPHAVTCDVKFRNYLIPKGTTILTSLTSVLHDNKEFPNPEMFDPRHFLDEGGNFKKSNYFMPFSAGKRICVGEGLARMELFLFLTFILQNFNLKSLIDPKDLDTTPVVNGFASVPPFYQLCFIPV
Cytochrome P450 2D6 (Homo sapiens), sequence (P10635 whole entry, looked up): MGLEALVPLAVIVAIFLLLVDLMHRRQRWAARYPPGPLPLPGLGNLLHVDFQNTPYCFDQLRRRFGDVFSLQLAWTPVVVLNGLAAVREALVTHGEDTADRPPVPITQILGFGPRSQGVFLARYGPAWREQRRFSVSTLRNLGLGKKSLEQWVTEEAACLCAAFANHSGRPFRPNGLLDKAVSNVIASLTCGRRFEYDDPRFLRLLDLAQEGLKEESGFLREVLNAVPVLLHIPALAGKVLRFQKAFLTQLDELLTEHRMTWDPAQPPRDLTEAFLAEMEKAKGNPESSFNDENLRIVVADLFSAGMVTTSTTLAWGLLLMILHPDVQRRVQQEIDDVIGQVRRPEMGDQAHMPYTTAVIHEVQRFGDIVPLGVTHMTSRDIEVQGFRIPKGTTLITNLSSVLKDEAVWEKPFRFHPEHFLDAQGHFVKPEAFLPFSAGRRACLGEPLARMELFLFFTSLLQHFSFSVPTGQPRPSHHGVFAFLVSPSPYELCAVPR
Voltage-gated inwardly rectifying potassium channel KCNH2 (Homo sapiens), sequence (Q12809 whole entry, looked up): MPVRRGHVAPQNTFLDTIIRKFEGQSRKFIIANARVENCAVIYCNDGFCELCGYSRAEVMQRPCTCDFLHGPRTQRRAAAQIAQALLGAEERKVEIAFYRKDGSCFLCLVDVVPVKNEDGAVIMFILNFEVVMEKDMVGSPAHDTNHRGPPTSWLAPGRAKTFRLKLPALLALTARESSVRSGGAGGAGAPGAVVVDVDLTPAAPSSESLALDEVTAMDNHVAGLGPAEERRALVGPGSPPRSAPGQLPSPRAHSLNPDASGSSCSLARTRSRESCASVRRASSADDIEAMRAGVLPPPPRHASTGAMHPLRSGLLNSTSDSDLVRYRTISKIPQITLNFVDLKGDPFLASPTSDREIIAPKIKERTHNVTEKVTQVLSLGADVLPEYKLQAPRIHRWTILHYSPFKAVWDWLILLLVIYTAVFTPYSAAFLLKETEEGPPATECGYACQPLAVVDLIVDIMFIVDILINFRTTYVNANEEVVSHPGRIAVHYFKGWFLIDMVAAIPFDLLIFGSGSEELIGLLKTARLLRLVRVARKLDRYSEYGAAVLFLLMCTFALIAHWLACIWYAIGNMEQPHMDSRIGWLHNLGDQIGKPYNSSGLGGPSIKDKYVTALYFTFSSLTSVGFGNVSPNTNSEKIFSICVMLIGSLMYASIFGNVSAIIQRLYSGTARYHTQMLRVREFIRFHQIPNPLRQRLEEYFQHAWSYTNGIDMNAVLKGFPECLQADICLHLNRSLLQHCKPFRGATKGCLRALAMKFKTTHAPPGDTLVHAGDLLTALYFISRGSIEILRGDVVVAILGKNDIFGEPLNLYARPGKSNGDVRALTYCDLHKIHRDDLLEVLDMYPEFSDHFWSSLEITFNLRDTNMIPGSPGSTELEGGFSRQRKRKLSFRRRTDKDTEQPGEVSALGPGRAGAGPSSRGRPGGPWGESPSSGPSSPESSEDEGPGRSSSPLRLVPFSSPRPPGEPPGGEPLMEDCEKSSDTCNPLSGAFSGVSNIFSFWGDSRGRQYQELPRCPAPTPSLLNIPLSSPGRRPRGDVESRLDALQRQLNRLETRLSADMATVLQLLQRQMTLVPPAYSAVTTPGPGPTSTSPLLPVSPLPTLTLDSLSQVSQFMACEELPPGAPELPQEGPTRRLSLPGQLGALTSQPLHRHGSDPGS
Nuclear receptor subfamily 1 group I member 2 (Homo sapiens), sequence (O75469 whole entry, looked up): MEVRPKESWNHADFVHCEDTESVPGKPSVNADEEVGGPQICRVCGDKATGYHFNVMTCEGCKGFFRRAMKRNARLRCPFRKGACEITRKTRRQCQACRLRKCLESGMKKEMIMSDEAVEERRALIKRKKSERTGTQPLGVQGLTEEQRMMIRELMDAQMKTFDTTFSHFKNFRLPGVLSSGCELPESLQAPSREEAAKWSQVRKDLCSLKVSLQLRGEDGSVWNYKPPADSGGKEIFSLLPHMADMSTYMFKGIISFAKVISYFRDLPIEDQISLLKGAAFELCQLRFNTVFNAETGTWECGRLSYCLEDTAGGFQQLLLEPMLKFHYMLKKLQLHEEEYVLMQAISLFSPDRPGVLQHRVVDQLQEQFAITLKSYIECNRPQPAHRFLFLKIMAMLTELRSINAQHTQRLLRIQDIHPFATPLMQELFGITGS
Cytochrome P450 3A4 (Homo sapiens), sequence (P08684 whole entry, looked up): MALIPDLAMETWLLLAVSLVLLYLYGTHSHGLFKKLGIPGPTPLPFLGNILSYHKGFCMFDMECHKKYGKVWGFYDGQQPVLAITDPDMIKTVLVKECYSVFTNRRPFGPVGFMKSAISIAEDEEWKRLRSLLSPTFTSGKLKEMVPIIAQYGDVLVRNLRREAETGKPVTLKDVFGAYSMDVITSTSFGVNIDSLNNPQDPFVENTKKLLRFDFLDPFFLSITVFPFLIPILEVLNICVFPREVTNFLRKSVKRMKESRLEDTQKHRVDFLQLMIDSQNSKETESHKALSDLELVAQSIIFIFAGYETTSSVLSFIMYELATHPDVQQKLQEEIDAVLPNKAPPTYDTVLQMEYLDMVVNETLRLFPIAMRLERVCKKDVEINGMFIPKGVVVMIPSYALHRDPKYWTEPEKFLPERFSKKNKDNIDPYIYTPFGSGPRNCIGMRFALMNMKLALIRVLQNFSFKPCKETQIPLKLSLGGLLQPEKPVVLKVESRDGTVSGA
Nuclear receptor subfamily 1 group I member 2 (Rattus norvegicus), sequence (Q9R1A7 whole entry, looked up): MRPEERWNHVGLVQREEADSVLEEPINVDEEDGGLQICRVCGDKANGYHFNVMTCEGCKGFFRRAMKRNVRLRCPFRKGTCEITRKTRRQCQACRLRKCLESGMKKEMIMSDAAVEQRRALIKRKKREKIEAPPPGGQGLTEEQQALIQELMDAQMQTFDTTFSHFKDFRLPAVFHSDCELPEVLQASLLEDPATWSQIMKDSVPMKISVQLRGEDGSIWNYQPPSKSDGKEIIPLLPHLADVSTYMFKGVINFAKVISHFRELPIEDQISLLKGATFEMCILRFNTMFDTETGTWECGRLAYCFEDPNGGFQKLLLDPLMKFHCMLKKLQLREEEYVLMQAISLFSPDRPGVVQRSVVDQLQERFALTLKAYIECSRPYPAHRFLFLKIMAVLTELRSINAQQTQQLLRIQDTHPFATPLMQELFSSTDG

In the case of `COc1cc(C(=S)N2CCOCC2)ccc1O`, the Potency entry in [1], in experiment [2], in experiment [3], in experiment [4], in experiment [5] and in experiment [7] was “inactive” each time. The Potency result in [8], in experiment [9], in experiment [10], in [11], in experiment [12] and in [13] was “inactive” each time. For the same molecule, the max activation in experiment [6] is -1.33% (inactive).

Regarding `CC(C)(C)NCC(O)c1cc(O)cc(O)c1` (centres undefined), the Potency entry in [1], in experiment [2], in [3], in [4], in experiment [5] and in [7] was “inactive” throughout. Also, the Potency entry in [8], in experiment [14], in [11], in [12] and in experiment [13] was “inactive” each time. The max activation in experiment [6] was 3.93% (inactive). In experiment [9], the Potency is 38.9 µM (active).

In the case of `NNCCc1ccccc1`, the Potency entry in experiment [1], in experiment [2], in experiment [3], in experiment [4], in experiment [7] and in experiment [12] was “inactive” each time. The Potency in experiment [5] was 27.4 µM (active) and 26.6 µM (active); in experiment [8], 12.6 µM (active); in experiment [9] it was 2.25 µM (active) and 12.3 µM (active); in experiment [14], 6.35 µM (active) and 13.8 µM (active); in experiment [10], 25.3 µM (active) and 17.4 µM (active); in experiment [11], 11.3 µM (active) and 17.4 µM (active).

As to `CCC(C)(C)C(=O)O[C@H]1C[C@@H](C)C=C2C=C[C@H](C)[C@H](CC[C@@H]3C[C@@H](O)CC(=O)O3)[C@H]21`, the Potency result in experiment [1], in experiment [2] and in experiment [3] was “inactive” in each case.

Take `CCn1c2ccccc2c2cc(N)ccc21`: the Potency result in experiment [1], in experiment [3] and in experiment [12] was “inactive” in each case. Besides, the Potency in experiment [2] was 53.9 µM (active) and inactive and 43.3 µM (active); in experiment [4], “inactive and 30.6 µM (active)”; in experiment [5], 5.39 µM (active) and 30.6 µM (active) and inactive; in [9] it was 703 nM (active) and 3.99 µM (active) and 10 µM (active); in [14], 4.43 µM (active) and 31.7 µM (active) and 12.6 µM (active); in [10] it was 12.5 µM (active) and 31.7 µM (active) and 28.3 µM (active). The Potency in [11] is 626 nM (active) and 2.24 µM (active) and 5.03 µM (active); in [13], 1.77 µM (active) and 5.64 µM (active) and 31.7 µM (active).

Take `CCCCCCCCCCCCCCCCCl`: in experiment [1], the caspase activation is -0.588% [at 19 µM] (inactive). Moreover, the activity change, negative = cytotoxicity in experiment [2] is -2.27% [at 19 µM] (inactive); in experiment [4], -0.832% [at 19 µM] (inactive). Moreover, the caspase-3/7 activation in experiment [3] is -1.24% [at 19 µM] (inactive). Further, the activation in [5] is -2.47% [at 19 µM] (inactive). Further, the activity change, negative = inhibition in [9] was 0.322% [at 23.6 µM] (inactive); in [14] it was -0.542% [at 23.6 µM] (inactive); in experiment [10], 1.72% [at 23.6 µM] (inactive); in [12] it was -0.466% [at 15.8 µM] (inactive); in experiment [13] it was 3.48% [at 23.6 µM] (inactive). The Potency result in experiment [11] was “inactive”.

For `CCc1ccc(C(c2ccc(CC)cc2)C(Cl)Cl)cc1`, the Potency entry in [1], in experiment [2], in experiment [3], in experiment [4], in [9] and in [12] was “inactive” in each case. For the same molecule, the Potency entry in experiment [13] was “inactive”. For the same molecule, the Potency in [5] is 31.1 µM (active) and 24.3 µM (active); in experiment [14] it was 6.43 µM (active) and 3.56 µM (active); in experiment [10], 14.4 µM (active) and 12.6 µM (active); in experiment [11] it was 40.6 µM (active).
